Assay in all cases: DAPPL (digital affinity profiling via proximity ligation, sequencing); 10 mM Tris-HCl pH 7.5, 50 mM NaCl, 1 mM DTT, 4% glycerol, room temperature, 30 min; GST-TFs on glutathione beads, 16-mer random dsDNA library, 0.1% formaldehyde crosslink after washing; high values mean tight binding
The target of test [1] is T1, FLI1 (Homo sapiens, UniProt Q01543 1-452).
T1 sequence: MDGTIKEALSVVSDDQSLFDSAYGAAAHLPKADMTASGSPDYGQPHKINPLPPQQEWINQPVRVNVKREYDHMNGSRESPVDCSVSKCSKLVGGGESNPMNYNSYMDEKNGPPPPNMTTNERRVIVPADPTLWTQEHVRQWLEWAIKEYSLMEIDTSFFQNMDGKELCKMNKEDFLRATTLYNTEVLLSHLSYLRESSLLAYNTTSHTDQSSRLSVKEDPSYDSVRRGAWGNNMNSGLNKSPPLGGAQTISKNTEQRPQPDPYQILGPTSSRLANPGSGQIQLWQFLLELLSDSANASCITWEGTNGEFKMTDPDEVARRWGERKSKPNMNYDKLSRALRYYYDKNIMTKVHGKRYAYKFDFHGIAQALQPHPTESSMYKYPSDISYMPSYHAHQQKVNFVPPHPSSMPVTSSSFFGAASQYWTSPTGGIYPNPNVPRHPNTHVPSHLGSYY
The note with it: protein: recombinant; tags: N-terminal GST; dsDNA, one strand shown. The method in brief:
(§1)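 Each value of binding signal is a hexamer's read frequency for a factor divided by the same hexamer's frequency in the tag-only sample. Barcoded, bead-captured GST fusions of human transcription factors made in yeast were pooled with that sample and incubated with 200 nmole of a random double-stranded 16-mer DNA library in Tris/NaCl/DTT/glycerol buffer at room temperature for 30 min. Washing, 0.1% formaldehyde crosslinking, proximity ligation, PCR and Illumina NextSeq500 sequencing followed.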

Test [2] has as its target T2, ELK1 (Homo sapiens, UniProt P19419 1-428).
T2 sequence: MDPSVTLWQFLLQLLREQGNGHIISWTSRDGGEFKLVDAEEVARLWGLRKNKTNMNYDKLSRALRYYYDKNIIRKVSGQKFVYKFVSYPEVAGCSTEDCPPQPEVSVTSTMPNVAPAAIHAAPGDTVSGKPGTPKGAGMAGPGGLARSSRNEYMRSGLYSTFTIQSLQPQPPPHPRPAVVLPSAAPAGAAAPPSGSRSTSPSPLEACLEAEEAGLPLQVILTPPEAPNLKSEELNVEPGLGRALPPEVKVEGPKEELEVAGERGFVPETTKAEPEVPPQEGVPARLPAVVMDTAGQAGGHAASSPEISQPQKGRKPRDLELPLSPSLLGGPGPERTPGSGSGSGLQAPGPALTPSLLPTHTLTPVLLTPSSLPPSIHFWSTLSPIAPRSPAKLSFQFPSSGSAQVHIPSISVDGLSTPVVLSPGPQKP
The note with it: protein: recombinant; tags: N-terminal GST; dsDNA, one strand shown. The method in brief: as §1

The target of test [3] is T3, GABPA (Homo sapiens, UniProt Q06546 1-454).
T3 sequence: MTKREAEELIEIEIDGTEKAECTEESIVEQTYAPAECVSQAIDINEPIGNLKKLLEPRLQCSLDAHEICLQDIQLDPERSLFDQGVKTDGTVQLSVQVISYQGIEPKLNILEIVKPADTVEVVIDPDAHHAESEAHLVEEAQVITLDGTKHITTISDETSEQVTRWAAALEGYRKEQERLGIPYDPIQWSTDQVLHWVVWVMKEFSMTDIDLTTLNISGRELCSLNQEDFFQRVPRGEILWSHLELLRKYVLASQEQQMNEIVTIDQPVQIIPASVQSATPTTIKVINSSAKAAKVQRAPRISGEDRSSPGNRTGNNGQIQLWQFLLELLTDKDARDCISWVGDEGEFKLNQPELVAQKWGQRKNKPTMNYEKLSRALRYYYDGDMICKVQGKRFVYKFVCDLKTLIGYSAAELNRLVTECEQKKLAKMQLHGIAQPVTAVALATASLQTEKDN
The conditions noted are these: protein: recombinant; tags: N-terminal GST; dsDNA, one strand shown. The method in brief:
as §1

Test [4] has as its target T4, ERG (Homo sapiens, UniProt P11308 1-479).
T4 sequence: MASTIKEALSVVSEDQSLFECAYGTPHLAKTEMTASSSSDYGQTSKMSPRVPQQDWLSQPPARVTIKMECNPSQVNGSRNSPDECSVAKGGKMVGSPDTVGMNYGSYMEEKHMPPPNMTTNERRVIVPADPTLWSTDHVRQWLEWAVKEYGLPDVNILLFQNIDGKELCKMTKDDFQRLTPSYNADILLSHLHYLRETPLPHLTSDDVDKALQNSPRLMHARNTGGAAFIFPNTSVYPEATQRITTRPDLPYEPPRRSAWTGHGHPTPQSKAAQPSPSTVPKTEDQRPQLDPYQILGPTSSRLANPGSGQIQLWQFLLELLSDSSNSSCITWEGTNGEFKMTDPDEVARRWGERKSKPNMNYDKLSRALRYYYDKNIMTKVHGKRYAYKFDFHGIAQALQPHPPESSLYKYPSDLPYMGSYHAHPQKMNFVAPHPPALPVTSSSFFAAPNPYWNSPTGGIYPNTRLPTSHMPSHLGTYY
The conditions noted are these: protein: recombinant; tags: N-terminal GST; dsDNA, one strand shown. The method in brief: as §1

For test [5], the target named is ELF1 (Homo sapiens, UniProt P32519 1-619). The conditions noted are these: protein: recombinant; tags: N-terminal GST; dsDNA, one strand shown. The method in brief: as §1
Chain of ELF1 (P32519 whole entry): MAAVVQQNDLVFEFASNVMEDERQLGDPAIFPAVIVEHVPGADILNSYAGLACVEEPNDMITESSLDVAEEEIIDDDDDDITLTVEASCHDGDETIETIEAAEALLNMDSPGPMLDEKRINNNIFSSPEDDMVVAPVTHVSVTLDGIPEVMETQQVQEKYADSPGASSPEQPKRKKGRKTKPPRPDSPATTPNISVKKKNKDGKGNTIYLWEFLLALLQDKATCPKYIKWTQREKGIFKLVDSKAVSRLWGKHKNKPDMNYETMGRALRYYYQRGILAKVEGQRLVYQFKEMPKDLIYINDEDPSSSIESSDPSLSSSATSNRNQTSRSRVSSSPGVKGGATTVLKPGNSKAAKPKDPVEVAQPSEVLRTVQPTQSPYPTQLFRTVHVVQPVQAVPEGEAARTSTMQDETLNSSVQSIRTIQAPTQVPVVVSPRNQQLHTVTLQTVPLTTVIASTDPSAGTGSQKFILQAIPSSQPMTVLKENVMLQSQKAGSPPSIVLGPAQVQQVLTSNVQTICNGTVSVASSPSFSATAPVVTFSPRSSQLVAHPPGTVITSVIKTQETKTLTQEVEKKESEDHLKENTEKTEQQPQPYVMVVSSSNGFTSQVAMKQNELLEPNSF
Test [6] has as its target T5, EHF (Homo sapiens, UniProt Q9NZC4 1-300).
T5 sequence: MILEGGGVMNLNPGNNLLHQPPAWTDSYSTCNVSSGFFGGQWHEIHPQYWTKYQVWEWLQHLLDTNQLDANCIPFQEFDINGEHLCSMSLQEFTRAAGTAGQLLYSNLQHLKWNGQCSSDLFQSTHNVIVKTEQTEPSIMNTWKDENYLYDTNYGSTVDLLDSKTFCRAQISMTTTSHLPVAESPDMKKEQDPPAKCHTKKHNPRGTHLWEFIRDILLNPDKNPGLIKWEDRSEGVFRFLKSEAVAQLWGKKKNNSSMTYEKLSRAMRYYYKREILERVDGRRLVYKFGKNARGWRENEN
The note with it: protein: recombinant; tags: N-terminal GST; dsDNA, one strand shown. The method in brief: as §1

Test [7] has as its target SPI1 (Homo sapiens, UniProt P17947 1-270). The conditions noted are these: protein: recombinant; tags: N-terminal GST; dsDNA, one strand shown. The method in brief:
as §1

The target of test [8] is SPIB (Homo sapiens, UniProt Q01892 1-262). The conditions noted are these: protein: recombinant; tags: N-terminal GST; dsDNA, one strand shown. The method in brief: as §1
Chain of SPIB (Q01892 whole entry): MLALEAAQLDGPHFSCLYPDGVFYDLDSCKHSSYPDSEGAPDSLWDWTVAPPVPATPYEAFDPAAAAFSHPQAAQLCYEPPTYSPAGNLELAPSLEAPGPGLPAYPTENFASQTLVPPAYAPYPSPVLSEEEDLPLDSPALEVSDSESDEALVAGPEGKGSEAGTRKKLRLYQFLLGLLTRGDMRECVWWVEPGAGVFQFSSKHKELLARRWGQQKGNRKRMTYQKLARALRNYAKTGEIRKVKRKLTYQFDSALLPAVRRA
Test [9] concerns the target T6, ELK3 (Homo sapiens, UniProt P41970 1-407).
T6 sequence: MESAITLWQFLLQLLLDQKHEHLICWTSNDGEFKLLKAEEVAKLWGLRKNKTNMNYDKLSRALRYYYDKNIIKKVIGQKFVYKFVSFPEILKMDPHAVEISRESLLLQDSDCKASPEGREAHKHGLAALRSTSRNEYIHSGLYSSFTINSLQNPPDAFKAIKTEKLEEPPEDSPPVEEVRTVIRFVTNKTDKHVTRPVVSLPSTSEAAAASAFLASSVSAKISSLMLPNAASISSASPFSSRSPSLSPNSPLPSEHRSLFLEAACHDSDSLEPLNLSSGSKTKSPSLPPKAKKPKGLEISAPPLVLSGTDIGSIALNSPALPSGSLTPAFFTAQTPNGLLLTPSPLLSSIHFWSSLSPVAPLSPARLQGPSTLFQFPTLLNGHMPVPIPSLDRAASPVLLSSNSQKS
The conditions noted are these: protein: recombinant; tags: N-terminal GST; dsDNA, one strand shown. The method in brief:
as §1

In test [10] the target is T7, FEV (Homo sapiens, UniProt Q99581 1-238).
T7 sequence: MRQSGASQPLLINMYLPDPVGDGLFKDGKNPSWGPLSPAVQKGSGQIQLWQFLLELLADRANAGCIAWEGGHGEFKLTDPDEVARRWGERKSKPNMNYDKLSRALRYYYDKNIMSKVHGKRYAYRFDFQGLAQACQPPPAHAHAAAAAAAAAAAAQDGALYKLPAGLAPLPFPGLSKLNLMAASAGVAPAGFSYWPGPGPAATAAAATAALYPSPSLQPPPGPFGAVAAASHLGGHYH
The note with it: protein: recombinant; tags: N-terminal GST; dsDNA, one strand shown. The method in brief: as §1

Test [11] has as its target ETV5 (Homo sapiens, UniProt P41161 1-510). The conditions noted are these: protein: recombinant; tags: N-terminal GST; dsDNA, one strand shown. The method in brief: as §1
Test [12] has as its target HSF1 (Homo sapiens, UniProt Q00613 1-529). The note with it: protein: recombinant; tags: N-terminal GST; chain copies: 3; dsDNA, one strand shown. The method in brief: as §1
Test [13] addresses ELF4 (Homo sapiens, UniProt Q99607 1-663). The conditions noted are these: protein: recombinant; tags: N-terminal GST; dsDNA, one strand shown. The method in brief:
as §1

The target in test [14] is T8, ELK4 (Homo sapiens, UniProt P28324-2 1-405).
T8 sequence: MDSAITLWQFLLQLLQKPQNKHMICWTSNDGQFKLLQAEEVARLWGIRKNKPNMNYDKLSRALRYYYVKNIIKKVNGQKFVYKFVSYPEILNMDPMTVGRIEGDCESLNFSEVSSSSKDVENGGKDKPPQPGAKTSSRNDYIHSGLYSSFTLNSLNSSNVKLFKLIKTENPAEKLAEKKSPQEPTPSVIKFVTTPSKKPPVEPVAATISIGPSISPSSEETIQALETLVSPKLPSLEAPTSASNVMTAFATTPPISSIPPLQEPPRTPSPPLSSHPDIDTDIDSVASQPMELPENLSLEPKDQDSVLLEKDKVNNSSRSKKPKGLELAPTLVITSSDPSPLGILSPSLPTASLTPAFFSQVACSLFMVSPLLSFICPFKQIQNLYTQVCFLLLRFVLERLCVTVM
The note with it: protein: recombinant; tags: N-terminal GST; dsDNA, one strand shown. The method in brief:
as §1

Test [15] deals with T9, ETV2 (Homo sapiens, UniProt O00321 1-342).
T9 sequence: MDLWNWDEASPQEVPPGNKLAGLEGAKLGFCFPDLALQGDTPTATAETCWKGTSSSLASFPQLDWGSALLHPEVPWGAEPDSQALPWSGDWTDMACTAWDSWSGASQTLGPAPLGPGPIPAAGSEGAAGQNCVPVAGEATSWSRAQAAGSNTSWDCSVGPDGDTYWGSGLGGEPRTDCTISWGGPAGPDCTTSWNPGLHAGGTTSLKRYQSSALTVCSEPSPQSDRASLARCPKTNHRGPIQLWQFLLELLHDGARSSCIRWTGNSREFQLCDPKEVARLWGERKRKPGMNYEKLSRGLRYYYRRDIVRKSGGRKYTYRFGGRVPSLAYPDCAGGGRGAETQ
The conditions noted are these: protein: recombinant; tags: N-terminal GST; dsDNA, one strand shown. The method in brief:
as §1

Test [16] has as its target T10, ELF3 (Homo sapiens, UniProt P78545 1-371).
T10 sequence: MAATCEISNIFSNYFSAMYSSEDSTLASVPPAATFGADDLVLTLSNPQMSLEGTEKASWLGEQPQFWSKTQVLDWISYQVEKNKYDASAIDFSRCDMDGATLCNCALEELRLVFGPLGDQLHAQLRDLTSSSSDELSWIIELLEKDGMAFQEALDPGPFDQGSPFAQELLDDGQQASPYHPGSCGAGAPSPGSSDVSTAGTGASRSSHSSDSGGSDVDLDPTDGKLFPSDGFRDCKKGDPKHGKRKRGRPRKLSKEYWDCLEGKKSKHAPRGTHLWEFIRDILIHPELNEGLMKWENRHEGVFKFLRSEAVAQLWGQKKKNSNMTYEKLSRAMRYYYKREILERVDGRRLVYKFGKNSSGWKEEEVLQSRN
The conditions noted are these: protein: recombinant; tags: N-terminal GST; dsDNA, one strand shown. The method in brief: as §1

In test [17] the target is ETV1 (Homo sapiens, UniProt P50549 1-477). The conditions noted are these: protein: recombinant; tags: N-terminal GST; dsDNA, one strand shown. The method in brief: as §1
Chain of ETV1 (P50549 whole entry): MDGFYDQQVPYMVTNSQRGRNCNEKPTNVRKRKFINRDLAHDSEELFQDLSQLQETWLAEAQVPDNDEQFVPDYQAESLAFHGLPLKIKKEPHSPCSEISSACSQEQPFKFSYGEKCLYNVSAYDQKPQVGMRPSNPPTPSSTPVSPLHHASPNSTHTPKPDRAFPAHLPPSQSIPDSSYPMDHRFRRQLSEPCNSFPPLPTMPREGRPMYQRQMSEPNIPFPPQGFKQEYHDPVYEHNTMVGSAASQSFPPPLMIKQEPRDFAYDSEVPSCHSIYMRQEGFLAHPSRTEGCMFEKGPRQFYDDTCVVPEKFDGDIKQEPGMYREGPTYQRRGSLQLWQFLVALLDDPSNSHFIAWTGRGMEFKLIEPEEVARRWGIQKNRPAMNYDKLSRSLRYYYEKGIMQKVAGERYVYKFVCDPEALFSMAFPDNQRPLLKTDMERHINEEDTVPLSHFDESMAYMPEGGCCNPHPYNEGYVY

Chain of HSF1 (Q00613 whole entry): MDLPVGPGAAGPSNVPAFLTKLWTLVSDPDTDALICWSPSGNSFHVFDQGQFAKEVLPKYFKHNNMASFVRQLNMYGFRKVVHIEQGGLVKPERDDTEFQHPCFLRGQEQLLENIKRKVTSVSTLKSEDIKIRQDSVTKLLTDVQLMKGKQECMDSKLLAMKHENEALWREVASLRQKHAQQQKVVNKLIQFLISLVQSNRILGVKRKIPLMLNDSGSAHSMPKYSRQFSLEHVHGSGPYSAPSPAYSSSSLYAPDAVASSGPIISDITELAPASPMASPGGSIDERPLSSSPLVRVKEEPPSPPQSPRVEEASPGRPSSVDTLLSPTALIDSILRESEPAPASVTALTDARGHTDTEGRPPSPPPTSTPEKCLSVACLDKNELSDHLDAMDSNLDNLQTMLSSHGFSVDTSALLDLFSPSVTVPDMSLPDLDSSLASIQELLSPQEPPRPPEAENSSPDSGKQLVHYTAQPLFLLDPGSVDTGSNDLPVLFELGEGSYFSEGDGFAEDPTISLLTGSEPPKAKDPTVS
Chain of ETV5 (P41161 whole entry): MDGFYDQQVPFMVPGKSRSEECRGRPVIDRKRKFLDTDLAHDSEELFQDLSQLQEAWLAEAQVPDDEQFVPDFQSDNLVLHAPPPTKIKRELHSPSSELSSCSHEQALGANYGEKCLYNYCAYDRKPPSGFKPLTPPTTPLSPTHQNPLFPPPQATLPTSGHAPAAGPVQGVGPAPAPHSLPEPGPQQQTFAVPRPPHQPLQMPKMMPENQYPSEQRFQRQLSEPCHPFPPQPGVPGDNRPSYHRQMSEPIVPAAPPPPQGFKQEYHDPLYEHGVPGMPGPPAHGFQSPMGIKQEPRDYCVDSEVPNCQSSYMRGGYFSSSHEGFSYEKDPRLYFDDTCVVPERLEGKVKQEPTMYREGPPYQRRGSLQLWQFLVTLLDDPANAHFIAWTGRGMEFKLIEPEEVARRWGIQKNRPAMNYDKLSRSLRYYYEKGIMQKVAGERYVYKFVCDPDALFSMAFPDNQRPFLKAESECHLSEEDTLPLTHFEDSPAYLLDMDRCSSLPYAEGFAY
Chain of ELF4 (Q99607 whole entry): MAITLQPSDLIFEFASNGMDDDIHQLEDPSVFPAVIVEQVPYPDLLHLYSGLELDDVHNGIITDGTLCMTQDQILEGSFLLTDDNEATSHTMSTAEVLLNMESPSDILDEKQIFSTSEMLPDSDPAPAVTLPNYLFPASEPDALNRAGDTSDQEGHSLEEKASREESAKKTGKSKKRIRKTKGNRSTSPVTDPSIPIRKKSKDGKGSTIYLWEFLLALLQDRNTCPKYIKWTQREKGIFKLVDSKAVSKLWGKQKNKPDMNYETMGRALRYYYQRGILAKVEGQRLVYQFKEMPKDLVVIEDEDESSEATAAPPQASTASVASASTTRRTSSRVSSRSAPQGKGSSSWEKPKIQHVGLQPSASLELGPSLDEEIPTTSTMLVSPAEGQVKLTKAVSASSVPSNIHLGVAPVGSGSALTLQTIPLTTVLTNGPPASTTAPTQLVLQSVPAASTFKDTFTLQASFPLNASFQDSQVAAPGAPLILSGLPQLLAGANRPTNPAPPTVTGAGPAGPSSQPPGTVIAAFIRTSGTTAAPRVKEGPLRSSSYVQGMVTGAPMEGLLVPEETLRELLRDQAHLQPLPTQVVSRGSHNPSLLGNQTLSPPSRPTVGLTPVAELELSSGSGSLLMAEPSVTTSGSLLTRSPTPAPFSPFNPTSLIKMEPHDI

For GCATTC, the binding signal in test [1] is 1.15 fold enrichment (6-mer frequency, TF over GST control); in [2] it was 1.16 fold enrichment (6-mer frequency, TF over GST control); in test [3], 1.18 fold enrichment (6-mer frequency, TF over GST control); in [4], 1.12 fold enrichment (6-mer frequency, TF over GST control); in test [5], 1.13 fold enrichment (6-mer frequency, TF over GST control); in test [6], 1.07 fold enrichment (6-mer frequency, TF over GST control). Also, the binding signal in test [7] is 1.15 fold enrichment (6-mer frequency, TF over GST control); in test [8] it was 1.12 fold enrichment (6-mer frequency, TF over GST control); in test [9] it was 1.03 fold enrichment (6-mer frequency, TF over GST control); in test [10] it was 1.08 fold enrichment (6-mer frequency, TF over GST control); in test [11] it was 1.1 fold enrichment (6-mer frequency, TF over GST control); in [12], 1.17 fold enrichment (6-mer frequency, TF over GST control). Further, the binding signal in test [13] is 1.1 fold enrichment (6-mer frequency, TF over GST control); in test [14], 1.05 fold enrichment (6-mer frequency, TF over GST control); in [15] it was 1.09 fold enrichment (6-mer frequency, TF over GST control); in test [16] it was 1.11 fold enrichment (6-mer frequency, TF over GST control); in test [17], 1.24 fold enrichment (6-mer frequency, TF over GST control).
